Source: PubChem (National Center for Advancing Translational Sciences (NCATS))
An excerpt weighted towards active compounds, which were near 2.8% of everything screened.
Pol eta inh-1 = blocks human DNA polymerase eta activity. Q9Y253. actives 1.2% (n = 390,000). Potency, µM (doses to about 114 µM), for inactives: at the highest dose activity change, negative = inhibition, most hits filed as inhibitors. AID 588591. recombinant Pol eta, fluorescent DNA replication assay; further: potency means the concentration at half of the fitted maximal effect; on the % scale 0 is the no-effect control and ±100 the full control effect
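Pol eta at 10 nM preincubated with compounds 15 min at room temperature; reaction started with fluorescent substrate (50 nM final) and read kinetically at 0 and 10 min.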
POLI inh = DNA polymerase iota (human) inhibition | actives 1% (n = 390,000) | Q9UNA4 | Potency, µM (titrated, usually from 115 µM), for inactives: at the top dose activity, negative = inhibition, most hits filed as inhibitors | Pol iota fluorescent replication assay, 10 min; further: potency means the concentration at half of the fitted maximal effect
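Fluorescent replication assay read twice, at 0 min and 10 min after adding 50 nM (final) substrate. Enzyme (10 nM) and compounds were first incubated 15 min at room temperature; enzyme-free buffer wells were negative controls.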
PI5P4Ka inh = blocks human PI5P4K alpha kinase activity; P48426; PI5P4Kalpha enzyme, ADP-Glo luminescence, 60 min; stronger effect = lower value; max response, %; actives 1.2% (n = 330,000); active means max response of -50% or lower; inconclusive means between -30% and -50%; inactive means -30% or higher; further: value at the top dose of about 77 µM; on the % scale 0 is the no-effect control and ±100 the full control effect
Target sequence (P48426 whole entry, looked up): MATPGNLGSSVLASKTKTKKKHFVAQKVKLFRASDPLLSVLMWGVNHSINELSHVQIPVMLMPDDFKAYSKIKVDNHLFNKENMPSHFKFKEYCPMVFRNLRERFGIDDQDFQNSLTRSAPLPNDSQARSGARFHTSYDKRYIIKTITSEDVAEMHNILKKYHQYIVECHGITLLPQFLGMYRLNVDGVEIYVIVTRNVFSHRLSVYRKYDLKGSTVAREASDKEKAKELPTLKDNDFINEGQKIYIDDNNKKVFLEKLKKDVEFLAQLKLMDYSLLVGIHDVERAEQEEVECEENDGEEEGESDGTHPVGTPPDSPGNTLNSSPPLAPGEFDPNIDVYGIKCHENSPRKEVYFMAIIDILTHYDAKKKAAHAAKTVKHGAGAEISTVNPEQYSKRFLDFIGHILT
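Compounds were pin-transferred onto PI5P4Kalpha and substrate in HEPES pH 7.4 buffer with EGTA, CHAPS and 5% DMSO. ATP (5 microM final) started the reaction, which ran 60 minutes at room temperature before ADP-Glo detection.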
Pol kappa inh-1 = inhibitors of human DNA polymerase kappa; Q9UBT6; purified Pol kappa, fluorescent DNA synthesis assay, 10 min; Potency, µM (top dose mostly 107 µM), inactives show at the top dose activity, negative = inhibition, hits mostly inhibitors; actives 0.53% (n = 400,000); further: potency means the concentration at half of the fitted maximal effect; on the % scale 0 is the no-effect control and ±100 the full control effect
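Activity was followed as the change in fluorescence between reads at 0 and 10 min after starting the reaction with 50 nM substrate. Beforehand, 10 nM polymerase had been preincubated with compound for 15 min at room temperature.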
WRN helicase inh = inhibitors of human WRN helicase. Potency, µM (top dose mostly 114 µM), without a hit: top-dose activity change, negative = inhibition, usual class: inhibitors. actives 0.46% (n = 360,000). Q14191. WRN helicase unwinding, fluorescent forked duplex, kinetic. AID 651768; further: potency means the concentration at half of the fitted maximal effect; on the % scale 0 is the no-effect control and ±100 the full control effect; nearly all actives have a fitted effect of over 55% in size
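Enzyme (20 nM final) and test compound sit together 15 min at room temperature before substrate addition. Substrate is a single-forked duplex oligonucleotide (100 nM) labelled with fluorophore and quencher, with 2 mM ATP; helicase unwinding raises red fluorescence, read kinetically.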
Pol beta inh = DNA polymerase beta (human) inhibition; Pol beta primer extension/strand displacement, fluorescence kinetic; Potency, µM (highest dose often 114 µM), for inactives: top-dose activity change, negative = inhibition, hits mostly inhibitors; actives 1.3% (n = 340,000); AID 485314; further: potency means the concentration at half of the fitted maximal effect; on the % scale 0 is the no-effect control and ±100 the full control effect
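Preincubation: enzyme (10 nM) with compound, 15 min, RT. Reaction: substrate added to 50 nM final. Reads: 0 and 10 min. Analysis: normalized, Hill fit.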
GALK inh confirm = confirmation of human galactokinase (GALK) inhibitors; shares compounds with Pol eta inh-1; Potency, µM (titrated, usually from 115 µM), for the others: at the highest dose activity, negative = inhibition, actives largely listed as inhibitors; purified GALK, Kinase-Glo ATP depletion luminescence; actives 70% (n = 150); AID 2015
Redox cycling = redox cycling activity in phenol red-HRP assay | actives 40% (n = 150) | Potency, µM (top dose mostly 115 µM), without a hit: at the top dose activity change, negative = H2O2 signal, hits mostly inhibitors | shares compounds with Pol eta inh-1 | Phenol red-HRP H2O2 redox cycling, absorbance 600 nm
HEK293 viability = HEK-293 cytotoxicity, GALK inhibitor secondary | AID 2547 | shares compounds with Pol eta inh-1 | actives 10% (n = 170) | HEK-293 viability, ATP luminescence (CellTiter-Glo), 24/48 h | Potency, µM (titrated, usually from 46.1 µM), inactives show at the highest dose activity change, negative = cytotoxicity, hits mostly inhibitors; further: potency means the concentration at half of the fitted maximal effect; on the % scale 0 is the no-effect control and ±100 the full control effect
Pol kappa inh-2 = Pol kappa (human) inhibition, cherry-pick confirmation. purified Pol-kappa, fluorescent strand-displacement substrate. actives 76% (n = 920). Potency, µM, most hits filed as inhibitors. shares compounds with Pol eta inh-1. AID 720501; further: potency means the concentration at half of the fitted maximal effect
Pol eta inh-2 = Pol eta (human) inhibition, cherry-pick confirmation; shares compounds with Pol eta inh-1; Pol eta primer extension, TAMRA/BHQ fluorescence, 10 min; Potency, µM, hits mostly inhibitors; actives 64% (n = 2,600); further: potency means the concentration at half of the fitted maximal effect
Active calls of the source: *; ? = inconclusive; · = not tested or not shown; ! = a repeat was not active; [ ] = remark or other dose. Unless noted, the call rests on the fitted dose curve; in most records, active means well fitted curve in the direction sought with a large enough effect; inconclusive means small, poorly fitted or top-dose-only effect, or another doubt; inactive means no such curve, though single readings can be large; an effect the other way counts as inactive or inconclusive.

SMILES	Pol eta inh-1	POLI inh	PI5P4Ka inh	Pol kappa inh-1	WRN helicase inh	Pol beta inh	Pol eta inh-2	others
COc1cccc(Nc2cc(C)nc3nc(-c4ccc(Cl)cc4)nn23)c1	79µM*	?	·	-14%	·	?	·	Pol kappa inh-2=11*
CC(=O)Nc1ccc(NC(=S)Nc2ccccc2)cc1	-9%	10%	0	-13%	-1%	14%	·
COc1ccc(C2=NN(c3nc(-c4ccccc4)c(CC(=O)O)s3)C(c3ccco3)C2)cc1 (stereo not drawn)	28µM*	?	?	?	?	22µM*	?	Pol kappa inh-2=15*
O=C(Cc1cccs1)N=Nc1c(O)[nH]c2ccc(Br)cc12	0%	?	?	-20%	?	-12%	·
COc1ccc(NC(=S)NCc2ccccc2)c(OC)c1	-11%	-3%	1	-9%	-11%	26%	·
Cc1cc(C)cc(Nc2cc(C)nc3nc(-c4ccco4)nn23)c1	-9%	-11%	·	2%[60.1 µM]	·	-3%	·
O=C(O)c1ccc(S(=O)(=O)N[C@@H](Cc2ccc(O)cc2)C(=O)O)cc1	·	·	·	·	·	·	38*	Pol kappa inh-2=11*
CC1CCCC(NC(=O)COC(=O)c2ccc([N+](=O)[O-])o2)C1C (stereo not drawn)	-9%	?	0	-24%	2%	·	·
O=c1cc(-c2ccc(Br)cc2)[nH][nH]1	-5%	91%	1	4%	0%	12%	·
Cc1ccc(-c2cc(-c3ccccc3)nc(N)c2C#N)o1	-16%	44%	2	-12%	3%	9%	·
CC1CCN(S(=O)(=O)c2ccc(NC(=O)Cc3cccs3)cc2)CC1	?	?	·	?	?	14µM*	?
O=C(O)c1ccc(S(=O)(=O)N[C@H](Cc2ccc(O)cc2)C(=O)O)cc1	·	·	·	·	·	·	34*
CC(=O)NS(=O)(=O)c1ccc(NC(=O)c2cc(-c3ccc(C)c(C)c3)nc3ccccc23)cc1	22µM*	-22%	?	-7%	?	25µM*	76*
O=C(Nc1ccc2nn(-c3ccccc3)nc2c1)c1cc2ccccc2o1	-2%	?	·	-19%	·	-1%	·
COCc1cc(C)nc(SCc2ccc([N+](=O)[O-])cc2)c1C#N	-19%	22%	0	-18%	-3%	1%	·
COc1cccc(-n2cc(C(=O)Nc3cc(C)c(Cl)cc3OC)c3ccccc3c2=O)c1	-14%	16%	·	-6%	·	31%	·
Cc1ccc(S(=O)(=O)Nc2ccccc2/C=N/c2nc3ccccc3n2C)cc1	-6%	29%	-2	-17%	-7%	36%	·
CCOc1cc(CO)cc(Br)c1OCC(=O)O	16µM*	?	-3	-34%	?	·	85*
CCOc1ccc(C2C(C(N)=O)=C(C)Nc3nc(SCc4ccccc4F)nn32)cc1 (stereo not drawn)	-8%	-18%	·	-1%	·	2%	·
CCc1ccc(N2CCN(S(=O)(=O)CC34CCC(CC3=O)C4(C)C)CC2)cc1 (stereo not drawn)	-5%	17%	4	-7%	0%	24%	·
Cc1ccc(OCC(=O)O)c(O)c1	-5%	3%	-4	0%	4%	·	·
O=C(Nc1ccc(O)cc1)/C(=C\C=C\c1ccccc1)NC(=O)c1ccccc1	-2%	-2%	3	-8%	-10%	-15%	·
CCOC(=O)C1=CN(C(=O)OC(C)(C)C)C(CN2C(=O)COCC2=O)C1 (stereo not drawn)	·	-100%	·	?	·	·	·
COCCCNc1cc(C)nc2ccccc12	-6%	20%	1	2%	5%	18%	·
Cc1cc(=O)oc2cc(OCC(=O)Nc3ccc(O)c(C(=O)O)c3)ccc12	?	?	·	-17%	·	?	·
SMILES	Pol eta inh-1	POLI inh	PI5P4Ka inh	Pol kappa inh-1	WRN helicase inh	Pol beta inh	Pol eta inh-2	others
CC(/C=C\c1cccnc1)=C/C(=O)O	20µM*!	-11%	9	-13%	-17%[57.1 µM]	28µM*!	48*
O=C(O)Cc1cn(Cc2ccc(F)cc2)c2ccccc12	-12%	-19%	2	10%	-18%	19%	·
COc1cc(O)cc2cc3c(c(O)c12)C(=O)CC(C)(O)O3 (stereo not drawn)	45µM*	?	?	?	-7%[11.6 µM]	50µM*	?
COc1ccc2c(c1)c(=O)oc1c(C)c(OC(C)C(=O)N[C@@H](Cc3c[nH]c4ccc(O)cc34)C(=O)O)ccc12 (stereo partly drawn)	20µM*	?	-16	?	-14%[11.6 µM]	?	48*
CCOC(=O)C1=C(C)N=c2s/c(=C/c3ccccc3)c(=O)n2C1c1ccc(OC)c(OC)c1 (stereo not drawn)	-14%	14%	-3	-4%	15%	28%	·
COc1cc(/C=C2\SC(=O)NC2=O)ccc1Oc1ccc([N+](=O)[O-])cn1	-9%	41%	-16	-8%	-9%	0%	·
